This assay has as its system primary human hepatic stellate cells (donor 1). As to the kind of experiment: scaled lipid accumulation score (0 = DMSO-like, 1 = nortriptyline-like); higher = stronger HSC inactivation (lipid re-accumulation), active = hit call of the paper. The note with it: 48 h. How it is done:
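Primary lipid accumulation screen in primary human hepatic stellate cell myofibroblasts (donor 1, passage 8) in 384-well plates. 100 nL of library compound was pin-transferred into 30 µL medium in duplicate, and cells were treated for 48 h. The 'Scaled' score combines distance from plate baseline, toxicity and reproducibility penalties, and is normalised to nortriptyline (positive) and DMSO (negative) controls on each plate. A hit is defined as scaled >0.85 or among the top 3 wells per plate.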

[1] abbreviates: library stock concentration: 80 uM.
Setting [2] is: library stock concentration: 400 uM.
The mark [3] stands for this setting: library stock concentration: 2 mM.
[4] abbreviates: library stock concentration: 10 mM.
Where [5] appears, read: library stock concentration: 1 mM.
[6] abbreviates: library stock concentration: 3.33 mM.

The text below walks through data of the supplement of paper PMC9135407.

Values joined by “and” are separate entries in the source; they are usually repeats but may differ in a detail not shown here. Equal values may be shown once. The whole screen tested about 5,800 compounds, of which about 620 (11%) showed activity. This excerpt belongs to a sample that is enriched for actives. Unmarked numbers belong to inactive results.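 How the source made its calls: active = score above a cut-off or among the top three wells of a plate; in these data no inactive exceeds 0.85.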

As to `OC1CCC(Nc2ncc3nc(Nc4c(F)cc(F)cc4F)n([C@@H]4CCOC4)c3n2)CC1` (stereo partly specified), the “scaled lipid accumulation score” value is, setting by setting: under setting [1], ≤ 0; under setting [2], ≤ 0; under setting [3], ≤ 0; under setting [4], ≤ 0. As to `O=C1O/C(=C/Br)CC[C@@H]1c1cccc2ccccc12` [(R)-Bromoenol lactone], the “scaled lipid accumulation score” value under setting [5] is 0.064. On to `CCOC(=O)C1(CCCCCCOc2ccc(Cl)cc2)CO1` (stereo unspecified), for which the “scaled lipid accumulation score” value under setting [4] is ≤ 0. Regarding `O=C(O)CCC/C=C\C[C@@H]1[C@@H](/C=C/[C@@H](O)Cc2ccccc2)[C@H](O)C[C@@H]1O` [16-phenyl tetranor Prostaglandin F2.alpha.], the “scaled lipid accumulation score” value under setting [5] is ≤ 0. Take `COC(=O)/C=C/C(=O)N(O)CCCCNCc1ccc(COC(=O)Nc2cccc3ccccc23)cc1` [Methylstat]: the “scaled lipid accumulation score” value was ≤ 0 under setting [1], ≤ 0 under setting [2], ≤ 0 under setting [3] and 0.26 under setting [4]. For the molecule `CCCCC[C@H](O)/C=C/[C@H]1[C@H](O)CC(=O)[C@@H]1CCCCCCCCC(=O)O` [1a,1b-dihomo Prostaglandin E1], the “scaled lipid accumulation score” value under setting [5] is ≤ 0. Take `CC1=C(/C=C/C(C)=C/C=C/C(C)=C/C=C/C=C(C)/C=C/C=C(C)/C=C/C2=C(C)C(=O)[C@@H](O)CC2(C)C)C(C)(C)C[C@H](O)C1=O` [Astaxanthin]: under setting [4], the “scaled lipid accumulation score” value was ≤ 0.

For the molecule `CC1=C(/C=C/C(C)=C/C=C/C(C)=C/C=C/C=C(C)/C=C/C=C(C)/C=C/C2=C(C)C(=O)CCC2(C)C)C(C)(C)CCC1=O` [Canthaxanthin], the “scaled lipid accumulation score” value (library stock concentration: 3.5 mM) is 1.25 (active). As for `CC1=C(/C=C/C(C)=C/C=C/C(C)=C/C=C/C=C(C)/C=C/C=C(C)/C=C/C2=C(C)CCCC2(C)C)C(C)(C)CCC1` [Beta Carotene], the “scaled lipid accumulation score” value is ≤ 0 under setting [6] and ≤ 0 under setting [4].

Regarding `CC(=O)N1CCCC1C(=O)O` (stereo unspecified) [N-acetylproline], the “scaled lipid accumulation score” value under setting [4] was ≤ 0.

Turning to `C[C@]12C=CC(=O)C=C1CC[C@@H]1[C@@H]2[C@@H](O)C[C@@]2(C)[C@H]1CC[C@]2(O)C(=O)COC(=O)CCC(=O)O`, the “scaled lipid accumulation score” value under setting [4] was ≤ 0. In the case of `O=C(CCc1ccc(O)cc1)c1c(O)cc(O)cc1O[C@@H]1O[C@H](CO)[C@@H](O)[C@H](O)[C@H]1O` [Phlorizin], the “scaled lipid accumulation score” value is ≤ 0 under setting [6] and ≤ 0 under setting [4]. With `CCCCC/C=C\C=C1\C(=O)CC[C@@H]1C/C=C\CCCC(=O)O`, under setting [5], the “scaled lipid accumulation score” value was ≤ 0.

For `CC[P](CC)(CC)=[Au][S][C@@H]1O[C@H](COC(C)=O)[C@@H](OC(C)=O)[C@H](OC(C)=O)[C@H]1OC(C)=O` [Auranofin], the “scaled lipid accumulation score” value (library stock concentration: 2.9 mM) was 0.86 (active).

For `CC(=O)OC[C@H]1O[C@@H]([S-])[C@H](OC(C)=O)[C@@H](OC(C)=O)[C@@H]1OC(C)=O.CCP(CC)CC.[Au+]` [Auranofin], the “scaled lipid accumulation score” value under setting [4] is 0.439. For `CC[C@@H](CO)Nc1nc(NCc2ccc(-c3ccccn3)cc2)c2ncn(C(C)C)c2n1` [CR8, (S)-Isomer], the “scaled lipid accumulation score” value under setting [6] was ≤ 0. For `CSc1nc(N)c2ncn([C@@H]3O[C@H](COP(=O)(O)OP(=O)(O)OP(=O)(O)O)[C@H](O)C3O)c2n1` (stereo partly specified) [2-Methylthioadenosine triphosphate tetrasodium], the “scaled lipid accumulation score” value under setting [4] is ≤ 0. Same read-out and setting: with `CS(=O)(=O)c1ccc(-n2nc(C(F)(F)F)cc2-c2ccc(F)cc2)cc1` the figure was ≤ -0.055. For `CS(=O)(=O)CCNCc1ccc(-c2ccc3ncnc(Nc4ccc(OCc5cccc(F)c5)c(Cl)c4)c3c2)o1` [listing 1 of 2 here], the “scaled lipid accumulation score” value under setting [3] is 1.7 (active). Regarding `CS(=O)(=O)CCNCc1ccc(-c2ccc3ncnc(Nc4ccc(OCc5cccc(F)c5)c(Cl)c4)c3c2)o1` [listing 2 of 2 here], the “scaled lipid accumulation score” value was ≤ 0 under setting [1]; ≤ 0 and 0.144 under setting [2]; 0.42 under setting [3]; 0.429 under setting [4]. As to `Cc1cc(Nc2ncnc3ccc(-c4ccc(CNCCS(C)(=O)=O)o4)cc23)ccc1Oc1ccn2ncnc2c1` [HER2-Inhibitor-1] [listing 1 of 2 here], the “scaled lipid accumulation score” value under setting [6] was 0.203. In the case of `Cc1ccc(CNc2ncnc3ccc(-c4ccc(CO)o4)cc23)o1`, the “scaled lipid accumulation score” value runs as follows: under setting [6], ≤ -0.009; under setting [4], ≤ 0. As to `Cc1cc(Nc2ncnc3ccc(-c4ccc(CNCCS(C)(=O)=O)o4)cc23)ccc1Oc1ccn2ncnc2c1` [HER2-Inhibitor-1] [listing 2 of 2 here], the “scaled lipid accumulation score” value under setting [4] is 0.977 (active). Take `CCC(=O)Nc1ccc2ncnc(Nc3cccc(Br)c3)c2c1`: under setting [6], the “scaled lipid accumulation score” value was ≤ 0. Take `C[C@@H]1COC(Nc2ccc3ncnc(Nc4ccc(OCc5nccs5)c(Cl)c4)c3c2)=N1` [Varlitinib]: the “scaled lipid accumulation score” value was 0.382 under setting [6] and 0.594 under setting [4]. As to `CS(=O)(=O)CCNCc1nc(-c2ccc3ncnc(Nc4ccc(OCc5cccc(F)c5)c(Cl)c4)c3c2)cs1.Cl.Cl`, the “scaled lipid accumulation score” value under setting [4] is 1.38 (active). Consider `C=CC(=O)Nc1ccc2ncnc(Nc3ccc(OCc4cccc(F)c4)c(Cl)c3)c2c1`, for which the “scaled lipid accumulation score” value reads like this: under setting [1], ≤ -0.016; under setting [2], ≤ -0.016; under setting [3], ≤ -0.016; under setting [6], 0.132; under setting [4], 0.378 and 0.75. As for `CC(C)(O)CC(=O)NCCn1ccc2ncnc(Nc3ccc(Oc4cccc(C(F)(F)F)c4)c(Cl)c3)c21`, the “scaled lipid accumulation score” value under setting [6] is ≤ 0 and the “scaled lipid accumulation score” value under setting [4] is 0.302.
